Measured values as given in PubChem BioAssay AID1159580 (chemical genetic matrix, 2015).
Screen size: about 5,500 compounds; about 2,000 (36%) were called active. Roughly 18% stayed inconclusive and do not appear here. No stated cut-off is given here; in the data, active means normalized growth mostly below about 0.91 (no sharp cut-off); inconclusive means no clear call, values can overlap the other calls; inactive means mostly above about 0.92. This is one part of the list.

Assay: chemical genetic growth profiling, strain panel (AID 1159580);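 further: tested at 20 µM; growth read once vehicle control cultures reached saturation at 30 °C; 1 = growth at the plate median or of vehicle wells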
Conditions: growth OD

Measured: normalized growth

Nc1ccc(N=Nc2ccccc2)c(N)n1
inactive: S. cerevisiae deletion strains, locus YJR075W, strain HOC1, stronger effect = lower value 0.991 | S. cerevisiae deletion strains, locus YKL009W, strain mrt4, stronger effect = lower value 0.933 | S. cerevisiae deletion strains, locus YKL068W, stronger effect = lower value 1.02 | S. cerevisiae deletion strains, locus YKL085W, strain MDH1 (second series), stronger effect = lower value 1.01 | S. cerevisiae deletion strains, locus YKL085W, strain MDH1, stronger effect = lower value 1.01 | S. cerevisiae deletion strains, locus YKL190W, strain CNB1, stronger effect = lower value 1 | S. cerevisiae deletion strains, locus YKR026C, strain gcn3, stronger effect = lower value 0.969 | S. cerevisiae deletion strains, locus YKR091W, strain srl3, stronger effect = lower value 0.959 | S. cerevisiae deletion strains, locus YLR058C, strain SHM2, stronger effect = lower value 1 | S. cerevisiae deletion strains, locus YLR102C, strain apc9, stronger effect = lower value 1.02 | S. cerevisiae deletion strains, locus YLR113W, strain HOG1, stronger effect = lower value 0.997 | S. cerevisiae deletion strains, locus YLR268W, strain sec22, stronger effect = lower value 0.982 | S. cerevisiae deletion strains, locus YLR330W, strain CHS5, stronger effect = lower value 0.992 | S. cerevisiae deletion strains, locus YLR342W, strain FKS1 (second series), stronger effect = lower value 0.916 | S. cerevisiae deletion strains, locus YLR357W, strain rsc2, stronger effect = lower value 1.04 | S. cerevisiae deletion strains, locus YLR370C, strain arc18, stronger effect = lower value 0.946 | S. cerevisiae deletion strains, locus YLR371W, strain rom2, stronger effect = lower value 1.03 | S. cerevisiae deletion strains, locus YLR384C, strain iki3, stronger effect = lower value 0.972 | S. cerevisiae deletion strains, locus YLR418C, strain cdc73, stronger effect = lower value 0.881 | S. cerevisiae deletion strains, locus YML016C, strain PPZ1, stronger effect = lower value 0.987 | S. cerevisiae deletion strains, locus YML032C, strain rad52, stronger effect = lower value 0.938 | S. cerevisiae deletion strains, locus YML124C, strain tub3, stronger effect = lower value 1.02 | S. cerevisiae deletion strains, locus YMR078C, strain ctf18, stronger effect = lower value 1.01 | S. cerevisiae deletion strains, locus YMR125W, strain sto1, stronger effect = lower value 0.962 | S. cerevisiae deletion strains, locus YMR129W, stronger effect = lower value 0.978 | S. cerevisiae deletion strains, locus YMR223W, strain ubp8, stronger effect = lower value 0.92 | S. cerevisiae deletion strains, locus YMR231W, strain pep5, stronger effect = lower value 0.971 | S. cerevisiae deletion strains, locus YMR263W, strain SAP30, stronger effect = lower value 0.927 | S. cerevisiae deletion strains, locus YMR307W, strain GAS1, stronger effect = lower value 1.21 | S. cerevisiae deletion strains, locus YNL067W, strain RPL9B, stronger effect = lower value 0.922 | S. cerevisiae deletion strains, locus YNL128W, strain TEP1, stronger effect = lower value 0.966 | S. cerevisiae deletion strains, locus YNL153C, strain GIM3, stronger effect = lower value 0.975 | S. cerevisiae deletion strains, locus YNL183C, strain NPR1, stronger effect = lower value 0.934 | S. cerevisiae deletion strains, locus YNL233W, strain BNI4, stronger effect = lower value 0.937 | S. cerevisiae deletion strains, locus YNL250W, strain rad50, stronger effect = lower value 1.02 | S. cerevisiae deletion strains, locus YNL271C, strain bni1, stronger effect = lower value 0.995 | S. cerevisiae deletion strains, locus YNL298W, strain CLA4, stronger effect = lower value 0.928 | S. cerevisiae deletion strains, locus YNL322C, strain KRE1 (second series), stronger effect = lower value 1.03 | S. cerevisiae deletion strains, locus YNL322C, strain KRE1, stronger effect = lower value 1.01 | S. cerevisiae deletion strains, locus YNR049C, strain mso1, stronger effect = lower value 0.965 | S. cerevisiae deletion strains, locus YNR052C, strain pop2, stronger effect = lower value 0.936 | S. cerevisiae deletion strains, locus YOL012C, strain htz1 1.24 | S. cerevisiae deletion strains, locus YOL147C, strain pex11, stronger effect = lower value 0.982 | S. cerevisiae deletion strains, locus YOR061W, strain CKA2, stronger effect = lower value 0.995 | S. cerevisiae deletion strains, locus YOR069W, strain VPS5, stronger effect = lower value 0.998 | S. cerevisiae deletion strains, locus YOR080W, strain dia2, stronger effect = lower value 0.967 | S. cerevisiae deletion strains, locus YOR136W, strain idh2, stronger effect = lower value 1.01 | S. cerevisiae deletion strains, locus YOR144C, strain elg1, stronger effect = lower value 1.01 | S. cerevisiae deletion strains, locus YOR184W, strain ser1, stronger effect = lower value 1.02 | S. cerevisiae deletion strains, locus YOR231W, strain MKK1, stronger effect = lower value 0.942 | S. cerevisiae deletion strains, locus YOR316C, strain cot1, stronger effect = lower value 1.02 | S. cerevisiae deletion strains, locus YPL055C, strain LGE1, stronger effect = lower value 0.934 | S. cerevisiae deletion strains, locus YPL106C, strain sse1, stronger effect = lower value 0.978 | S. cerevisiae deletion strains, locus YPL241C, strain CIN2, stronger effect = lower value 0.998 | S. cerevisiae deletion strains, locus YPL256C, strain CLN2, stronger effect = lower value 0.962 | S. cerevisiae deletion strains, locus YPR119W, strain clb2, stronger effect = lower value 1.02 | S. cerevisiae deletion strains, locus YPR141C, strain kar3, stronger effect = lower value 1.04 | S. cerevisiae deletion strains, locus YPR163C, strain tif3, stronger effect = lower value 0.952 | S. cerevisiae deletion strains, locus YPR167C, strain met16, stronger effect = lower value 1.02 | S. cerevisiae deletion strains, strain wtn01, stronger effect = lower value 0.964 | S. cerevisiae strains, strain wild type, stronger effect = lower value 0.987
active: S. cerevisiae deletion strains, locus YKL160W, strain elf1, stronger effect = lower value 0.772 | S. cerevisiae deletion strains, locus YKR001C, strain vps1, stronger effect = lower value 0.885 | S. cerevisiae deletion strains, locus YLL001W, strain dnm1, stronger effect = lower value 0.8 | S. cerevisiae deletion strains, locus YLL026W, stronger effect = lower value 0.825 | S. cerevisiae deletion strains, locus YLL041C, strain sdh2, stronger effect = lower value 0.896 | S. cerevisiae deletion strains, locus YLR027C, strain aat2, stronger effect = lower value 0.802 | S. cerevisiae deletion strains, locus YLR039C, strain RIC1, stronger effect = lower value 0.596 | S. cerevisiae deletion strains, locus YLR221C, strain rsa3, stronger effect = lower value 0.7 | S. cerevisiae deletion strains, locus YLR258W, strain gsy2, stronger effect = lower value 0.771 | S. cerevisiae deletion strains, locus YLR262C, strain YPT6 (second series), stronger effect = lower value 0.351 | S. cerevisiae deletion strains, locus YLR262C, strain YPT6, stronger effect = lower value 0.574 | S. cerevisiae deletion strains, locus YLR320W, strain mms22, stronger effect = lower value 0.429 | S. cerevisiae deletion strains, locus YLR342W, strain FKS1, stronger effect = lower value 0.861 | S. cerevisiae deletion strains, locus YML120C, strain ndi1, stronger effect = lower value 0.79 | S. cerevisiae deletion strains, locus YMR058W, strain fet3, stronger effect = lower value 0.716 | S. cerevisiae deletion strains, locus YMR205C, strain PFK2, stronger effect = lower value 0.568 | S. cerevisiae deletion strains, locus YNL071W, strain lat1, stronger effect = lower value 0.261 | S. cerevisiae deletion strains, locus YNL209W, strain ssb2, stronger effect = lower value 0.791 | S. cerevisiae deletion strains, locus YNL248C, strain rpa49, stronger effect = lower value 0.814 | S. cerevisiae deletion strains, locus YNL307C, strain MCK1, stronger effect = lower value 0.798 | S. cerevisiae deletion strains, locus YOL006C, strain TOP1, stronger effect = lower value 0.332 | S. cerevisiae deletion strains, locus YOR001W, strain rrp6, stronger effect = lower value 0.753 | S. cerevisiae deletion strains, locus YOR070C, strain gyp1, stronger effect = lower value 0.774 | S. cerevisiae deletion strains, locus YOR083W, strain WHI5, stronger effect = lower value 0.784 | S. cerevisiae deletion strains, locus YOR106W, strain vam3, stronger effect = lower value 0.563 | S. cerevisiae deletion strains, locus YOR265W, strain rbl2, stronger effect = lower value 0.903 | S. cerevisiae deletion strains, locus YOR270C, strain vph1, stronger effect = lower value 0.243 | S. cerevisiae deletion strains, locus YOR290C, strain snf2, stronger effect = lower value 0.782 | S. cerevisiae deletion strains, locus YPL051W, strain arl3, stronger effect = lower value 0.554 | S. cerevisiae deletion strains, locus YPL078C, strain atp4, stronger effect = lower value 0.741 | S. cerevisiae deletion strains, locus YPL240C, strain hsp82, stronger effect = lower value 0.849
